Results as given in PubChem BioAssay AID624405 (Broad Institute, 2012).
The whole screen tested about 1,900 compounds, of which about 250 (13%) were called active. About 4% were inconclusive and are not listed. These entries were drawn from the full list. Entries with a potency or affinity are not part of this list. Unmarked numbers belong to inactive results.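 The calls were made as follows: active = fitted curve reaches 40% rescue activity at or below the top valid dose, in every test run; inconclusive = test runs disagree, some active and some inactive; inactive = every run misses the threshold or moves the wrong way.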

experiment: suppressors of statin myotoxicity in myotubes, dose response, cell-based, C2C12 myotubes, ATP luminescence, cherry pick (AID 624405); settings: C2C12 myotubes + simvastatin, 48 h, scaled: DMSO wells 0, geranylgeraniol wells 100; series mostly up to 19.5 µM; rescue activity (ATP increase): at the top concentration;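 also: myotubes are challenged with simvastatin at 10 µM to lower ATP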

Structure (SMILES)	rescue activity (ATP increase)
COC(=O)CCC(=O)Nc1sc(C)c(C)c1C(N)=O	-8.03%
C[C@@H]1CCCCO[C@@H](CN(C)C(=O)C2CCCCC2)[C@H](C)CN([C@@H](C)CO)C(=O)c2cc(NS(=O)(=O)c3ccccc3)ccc2O1	32.1%
COc1ccc(CN2[C@@H]3CNc4ccccc4[C@@H]3[C@@H]2CO)cc1	3.24%
C[C@@H]1CCCCO[C@H](CN(C)C(=O)NC2CCCCC2)[C@H](C)CN([C@@H](C)CO)C(=O)c2cc(NC(=O)Nc3cccc4ccccc34)ccc2O1	2.49%
C[C@H](CO)N1C[C@H](C)[C@@H](CN(C)Cc2ccc(Oc3ccccc3)cc2)Oc2ccc(NC(=O)Cc3cn(C)c4ccccc34)cc2CC1=O	22.8%
O=C(OCC(=O)N1CCOCC1)c1ccccc1SCC(=O)N1CCCC1	-12.9%
C[C@H](CO)N1C[C@H](C)[C@@H](CN(C)Cc2ccc(C(F)(F)F)cc2)Oc2ccc(NS(=O)(=O)c3cccs3)cc2CC1=O	17% [at 21 µM]
CC(=O)N1CCN(c2nnnn2-c2ccccc2)CC1	-24.2%
COCc1cc(C)nc(N2CCN(Cc3ccccc3)CC2)c1C#N	-6.29%
COc1ccc(S(=O)(=O)Nc2ccc3c(c2)C(=O)N([C@@H](C)CO)C[C@@H](C)[C@H](CN(C)C(=O)c2ccccc2)OCCCC[C@@H](C)O3)cc1	32.4%
COc1ccc2[nH]c(=O)c(CNc3ccc(C)c(C)c3)cc2c1	35.4%
COc1ccc2[nH]c(=O)c(CN(CCc3ccccc3)C(C)=O)cc2c1	4.66%
CC(=O)N1C=CN(C(C)=O)C(c2cn(C)c3ccccc23)C1c1cn(C)c2ccccc12 (stereo not drawn)	25.1%
Cc1cc(C)nc(NC(=NCCc2c[nH]c3ccccc23)NC(=O)c2ccco2)n1	-10.7%
O=C(Cc1coc(-c2ccc(F)cc2)n1)Nc1ccccc1	-14.8%
CCCCCNC(=O)C1CC=CCC1C(=O)O (stereo not drawn)	-14.6%
C[C@@H]1CN([C@H](C)CO)C(=O)Cc2cc(NC(=O)CCCCCC(=O)Nc3ccccc3N)ccc2O[C@H]1CN(C)CC1CCCCC1	32.9% [at 16 µM]
C[C@H]1CN([C@@H](C)CO)C(=O)Cc2cc(NC(=O)CCCCCC(=O)Nc3ccccc3N)ccc2O[C@@H]1CN(C)CC1CCCCC1	7.32% [at 21 µM]
COc1ccc(S(=O)(=O)N(C)C[C@@H]2OCCCC[C@H](C)Oc3ccc(NC(=O)Nc4ccc(C(F)(F)F)cc4)cc3C(=O)N([C@@H](C)CO)C[C@@H]2C)cc1	-28.3%
OC[C@H]1[C@@H]2c3ccccc3NC[C@@H]2N1Cc1ccccc1Cl	-11.1%
CCOc1ccccc1OCCOc1ccccc1CC	83.2%
COc1ccc(NC(=O)N(C)C[C@@H]2OCCCC[C@@H](C)Oc3ccc(NS(=O)(=O)c4c(C)noc4C)cc3C(=O)N([C@H](C)CO)C[C@H]2C)cc1	-2.69%

Structure (SMILES)	rescue activity (ATP increase)
C[C@@H]1CN([C@@H](C)CO)C(=O)c2cc(NC(=O)Cc3cn(C)c4ccccc34)ccc2O[C@H]1CN(C)S(=O)(=O)c1cccs1	4.86% [at 21 µM]
CC(C)(C)c1cc(C(F)(F)F)c(C#N)c(=O)[nH]1	-3.83%
C=CCn1c(COc2ccc(Cl)cc2)nnc1SCC(=O)c1c(N)n(C)c(=O)n(C)c1=O	29.1%
COc1ccc(S(=O)(=O)Nc2ccc3c(c2)CC(=O)N([C@H](C)CO)C[C@@H](C)[C@@H](CN(C)Cc2ccc(C(F)(F)F)cc2)O3)cc1	14.3% [at 21 µM]
CCOC(=O)C1CCN(C=Nc2cc(C)on2)CC1	-10.6%
COc1ccc(S(=O)(=O)Nc2ccc3c(c2)C(=O)N([C@@H](C)CO)C[C@H](C)[C@@H](CN(C)S(=O)(=O)c2ccc(F)cc2)OCCCC[C@H](C)O3)cc1	0.305%
NC(=O)C1CCN(Cc2nc3cc(Cl)ccc3c(=O)[nH]2)CC1	9.91%
C[C@@H]1CCCCO[C@@H](CN(C)C(=O)Nc2cccc3ccccc23)[C@H](C)CN([C@@H](C)CO)C(=O)c2cc(NS(=O)(=O)c3ccc(Cl)cc3)ccc2O1	8.11%
CCC/C(=C1/c2ccccc2C(=O)N1c1ccccc1)c1ccc2c(c1)OCCO2	10.9%
C[C@H](CO)N1C[C@H](C)[C@@H](CN(C)Cc2ccccc2F)Oc2ncc(C3=CCCCC3)cc2C1=O	-21.6%
C[C@@H]1CN([C@H](C)CO)C(=O)Cc2cc(NC(=O)Cc3cn(C)c4ccccc34)ccc2O[C@H]1CN(C)Cc1ccc(-c2ccccc2)cc1	9.45%
COc1ccc(CNc2ncnc3cc(OC)c(OC)cc23)cc1	-9.96%
COc1ccccc1CNc1ncnc2c1nnn2Cc1ccccc1	7.95%
CC(c1ccco1)N(C(=O)Nc1ccc(Cl)cc1)c1ccccn1 (stereo not drawn)	-25.4%
COc1ccc(-n2nnnc2SCC(=O)N2CCCc3ccccc32)cc1OC	29%
COc1ccccc1-c1nnc(SCC(=O)N2CC(C)CC(C)C2)o1 (stereo not drawn)	20%
CNC[C@@H]1Oc2ccc(NC(=O)Nc3ccc(C(F)(F)F)cc3)cc2CC(=O)N([C@@H](C)CO)C[C@@H]1C	-3.3%
CCOc1cc(CNCc2ccncc2)cc(Br)c1OCc1ccccc1F	-28%
COc1ccc2c(c1)c(C(=O)OCCN(C)C)c(C)n2C	37.3%
O=C(COc1ccccc1)Nc1ccc(S(=O)(=O)N2CCCC2)cc1	-27.4%
Cc1c(C(=O)N2CCOCC2)oc2ccc(S(=O)(=O)N3CCCC3)cc12	1.94%
